Inconclusive results are not listed. Activity calls are given as the source filed them. Rule for the calls: active = hit-call score of the fitted dose curve at least 0.9, where 1 is the maximum; inconclusive = response in the unintended direction; inactive = score below 0.9.

Chain of Retinoic acid receptor RXR-alpha (Homo sapiens) (P19793 whole entry, looked up, the tested form may be a part): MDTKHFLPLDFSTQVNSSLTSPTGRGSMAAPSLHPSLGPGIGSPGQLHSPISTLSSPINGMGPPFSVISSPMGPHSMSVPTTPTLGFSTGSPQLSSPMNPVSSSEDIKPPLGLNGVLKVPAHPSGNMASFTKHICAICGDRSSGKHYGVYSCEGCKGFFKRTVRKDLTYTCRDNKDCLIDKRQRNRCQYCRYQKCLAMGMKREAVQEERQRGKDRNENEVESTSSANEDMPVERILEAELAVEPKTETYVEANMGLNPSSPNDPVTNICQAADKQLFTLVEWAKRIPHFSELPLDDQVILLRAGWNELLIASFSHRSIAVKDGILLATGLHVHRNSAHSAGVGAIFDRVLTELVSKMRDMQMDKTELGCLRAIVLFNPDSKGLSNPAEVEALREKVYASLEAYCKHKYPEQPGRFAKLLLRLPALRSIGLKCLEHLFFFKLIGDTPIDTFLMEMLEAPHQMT
Chain of human RAR-related Orphan Receptor gamma (RORg), RORC (gene 6097) (P51449 whole entry, looked up, the tested form may be a part): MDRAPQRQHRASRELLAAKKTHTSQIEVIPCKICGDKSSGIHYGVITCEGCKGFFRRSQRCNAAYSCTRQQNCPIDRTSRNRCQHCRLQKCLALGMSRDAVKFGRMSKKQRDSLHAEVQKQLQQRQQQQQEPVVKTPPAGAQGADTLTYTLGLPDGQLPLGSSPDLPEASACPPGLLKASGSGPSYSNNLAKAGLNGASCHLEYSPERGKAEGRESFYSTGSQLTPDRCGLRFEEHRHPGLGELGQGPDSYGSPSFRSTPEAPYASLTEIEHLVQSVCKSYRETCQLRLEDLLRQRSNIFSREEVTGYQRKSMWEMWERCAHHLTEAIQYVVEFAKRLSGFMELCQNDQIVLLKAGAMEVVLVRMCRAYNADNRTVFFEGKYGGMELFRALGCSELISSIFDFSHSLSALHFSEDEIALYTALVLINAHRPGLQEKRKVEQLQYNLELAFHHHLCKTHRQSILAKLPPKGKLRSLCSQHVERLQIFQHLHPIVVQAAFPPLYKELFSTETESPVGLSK

The target of one assay is human RAR-related Orphan Receptor gamma (RORg), RORC (gene 6097) (UniProt P51449). As to the kind of experiment: ATG_RORg_TRANS: Attagene TRANS-FACTORIAL HepG2 Assay for human RAR-related Orphan Receptor gamma (RORg) (AID 2283011). Summed up:
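Chimeric RORg-Gal4 transactivation in transfected HepG2; 24 h exposure; RT-PCR/capillary electrophoresis readout of reporter mRNA, DMSO baseline.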
For the molecule `Clc1ccc(Cl)c(Cl)c1Cl`, the result was inactive.
On the same count and under the same terms, to `CCCCC(CC)COCCC#N` (stereo not given) belongs “inactive”.
In the case of `Cc1ccc(O)c(C(C)(C)C)c1`, the call was inactive.
Take `COc1cc(C)cc(O)c1`: the molecule was called inactive.
As to `O=C(O)CCSCCC(=O)O`, the outcome was inactive.
In the case of `CC1=CCC2C(C1)C2(C)C` (stereo not given), the molecule was classed as inactive.
Same read-out and setting: to `CCCCCCOC(=O)CC` belongs “inactive”; to `CCCCOCCOCCSC#N`, “inactive”.
On the same count and under the same terms, to `CC(CC(C)(C)C)CC(C)(C)CC(C)(C)C` (stereo not given) belongs “inactive”.
Same read-out and setting: with `COC(C)CCO` (stereo not given) the entry was “inactive”; with `COc1ccnc(CS(=O)c2nc3cc(OC(F)F)ccc3[nH]2)c1OC` (stereo not given), “inactive”; with `CC(CCO)CCCC(C)(C)O` (stereo not given), “inactive”.
For the molecule `C=CC(=O)OCCn1c(=O)n(CCOC(=O)C=C)c(=O)n(CCOC(=O)C=C)c1=O`, the result was inactive.
For the molecule `O=C1CCCCCCCCCCCCCCO1`, the result was inactive.
On the same count and under the same terms, to `O=Cc1ccc(Cl)c([N+](=O)[O-])c1` belongs “inactive”; to `CCCC(=O)OCCC(C)CCC=C(C)C` (stereo not given), “inactive”; to `CC(C)=CCC/C(C)=C/COC=O`, “inactive”.
Regarding `Cc1cccc(C)c1[N+](=O)[O-]`, the call was inactive.
The same measure, in the same setting: with `CCc1c(C)cc(N)c(CC)c1N` the entry was “inactive”; with `Nc1cc(N)cc(C(=O)O)c1`, “inactive”; with `NCCNCCN`, “inactive”.
Take `CC(C)=CCC[C@](C)(O)[C@@H]1CC=C(C)CC1`: the call was inactive.
Same read-out and setting: to `CCCCCCCCCCCCCCCC(=O)OC[C@H](O)[C@H]1OC(=O)C(O)=C1O` belongs “inactive”; to `Nc1ccc(F)c([N+](=O)[O-])c1`, “inactive”; to `CCN(CC)c1ccc(C(=C2C=CC(=[N+](CC)CC)C=C2)c2ccc(S(=O)(=O)O)cc2S(=O)(=O)[O-])cc1`, “inactive”.
Regarding `C=C[Si](OCC)(OCC)OCC`, the outcome was inactive.
Still for that read-out and setting: to `CCCC(C)C=O` (stereo not given) belongs “inactive”; to `O=S(=O)(O)c1ccc(O)c2ncccc12`, “inactive”; to `Nc1cc([N+](=O)[O-])ccc1Cl`, “inactive”.
As for `O=C=NC1CCC(CC2CCC(N=C=O)CC2)CC1` (stereo not given), the molecule was called inactive.
In the case of `CC(=O)C(=O)O`, the molecule was called inactive.
As for `Cc1ccc2ccccc2n1`, the molecule was classed as inactive.
On the same count and under the same terms, with `Clc1nc(C(Cl)(Cl)Cl)c(Cl)c(Cl)c1Cl` the entry was “inactive”.
Still for that read-out and setting: with `NCCOCCO` the entry was “inactive”.
As to `CC(=O)Nc1ccccc1O`, the outcome was inactive.
On the same count and under the same terms, to `OC1OC[C@@H](O)[C@H](O)[C@H]1O` (stereo not given in full) belongs “inactive”.

Another assay has as its target Retinoic acid receptor RXR-alpha (Homo sapiens) (UniProt P19793). In words: ATG_RXRa_TRANS: Attagene TRANS-FACTORIAL HepG2 Assay for human Retinoid X Receptor alpha (RXRa) (AID 2283012). The procedure, abridged: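 Cells (HepG2) carried transiently transfected GAL4-responsive reporter units. Following a 24 h chemical incubation, reporter mRNA induction was read via RT-PCR fragment analysis; DMSO served as negative control and baseline.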
On to `Clc1ccc(Cl)c(Cl)c1Cl`, for which the outcome was inactive.
Consider `CCCCC(CC)COCCC#N` (stereo not given), for which the outcome was inactive.
Same read-out and setting: to `Cc1ccc(O)c(C(C)(C)C)c1` belongs “inactive”; to `COc1cc(C)cc(O)c1`, “inactive”.
`O=C(O)CCSCCC(=O)O`: the outcome was inactive.
The same measure, in the same setting: with `CC1=CCC2C(C1)C2(C)C` (stereo not given) the entry was “inactive”.
On the same count and under the same terms, to `CCCCCCOC(=O)CC` belongs “inactive”.
Still for that read-out and setting: to `CCCCOCCOCCSC#N` belongs “inactive”; to `CC(CC(C)(C)C)CC(C)(C)CC(C)(C)C` (stereo not given), “inactive”.
As a reminder, the AC50 is the concentration giving half of the maximal activity seen. For `COC(C)CCO` (stereo not given), the AC50 was 53.7 µM (active).
In the case of `COc1ccnc(CS(=O)c2nc3cc(OC(F)F)ccc3[nH]2)c1OC` (stereo not given), the result was inactive.
On to `CC(CCO)CCCC(C)(C)O` (stereo not given), for which the outcome was inactive.
Same read-out and setting: with `C=CC(=O)OCCn1c(=O)n(CCOC(=O)C=C)c(=O)n(CCOC(=O)C=C)c1=O` the entry was “inactive”; with `O=C1CCCCCCCCCCCCCCO1`, “inactive”.
Still for that read-out and setting: with `O=Cc1ccc(Cl)c([N+](=O)[O-])c1` the entry was “inactive”; with `CCCC(=O)OCCC(C)CCC=C(C)C` (stereo not given), “inactive”; with `CC(C)=CCC/C(C)=C/COC=O`, “inactive”.
As for `Cc1cccc(C)c1[N+](=O)[O-]`, the molecule was classed as inactive.
For the molecule `CCc1c(C)cc(N)c(CC)c1N`, the molecule was called inactive.
Turning to `Nc1cc(N)cc(C(=O)O)c1`, the molecule was classed as inactive.
Still for that read-out and setting: to `NCCNCCN` belongs “inactive”; to `CC(C)=CCC[C@](C)(O)[C@@H]1CC=C(C)CC1`, “inactive”; to `CCCCCCCCCCCCCCCC(=O)OC[C@H](O)[C@H]1OC(=O)C(O)=C1O`, “inactive”.
Same read-out and setting: with `Nc1ccc(F)c([N+](=O)[O-])c1` the entry was “inactive”; with `CCN(CC)c1ccc(C(=C2C=CC(=[N+](CC)CC)C=C2)c2ccc(S(=O)(=O)O)cc2S(=O)(=O)[O-])cc1`, “inactive”.
On the same count and under the same terms, with `C=C[Si](OCC)(OCC)OCC` the entry was “inactive”.
On to `CCCC(C)C=O` (stereo not given), for which the molecule was called inactive.
For the molecule `O=S(=O)(O)c1ccc(O)c2ncccc12`, the outcome was inactive.
Regarding `Nc1cc([N+](=O)[O-])ccc1Cl`, the call was inactive.
Consider `O=C=NC1CCC(CC2CCC(N=C=O)CC2)CC1` (stereo not given), for which the outcome was inactive.
`CC(=O)C(=O)O`: the outcome was inactive.
The same measure, in the same setting: to `Cc1ccc2ccccc2n1` belongs “inactive”; to `Clc1nc(C(Cl)(Cl)Cl)c(Cl)c(Cl)c1Cl`, “inactive”.
With `NCCOCCO`, the molecule was called inactive.
Same read-out and setting: to `CC(=O)Nc1ccccc1O` belongs “inactive”.
As to `OC1OC[C@@H](O)[C@H](O)[C@H]1O` (stereo not given in full), the molecule was classed as inactive.

The target of the next assay is human Retinoid X Receptor beta (RXRb), RXRB (gene 6257) (UniProt P28702). In words: ATG_RXRb_TRANS: Attagene TRANS-FACTORIAL HepG2 Assay for human Retinoid X Receptor beta (RXRb) (AID 2283013). The procedure, abridged: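 Multiplexed TRANS reporter assay in HepG2; 24 h dosing; reporter mRNA by RT-PCR/CE fluorescence; gain-of-signal relative to DMSO.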
Chain of human Retinoid X Receptor beta (RXRb), RXRB (gene 6257) (P28702 whole entry, looked up): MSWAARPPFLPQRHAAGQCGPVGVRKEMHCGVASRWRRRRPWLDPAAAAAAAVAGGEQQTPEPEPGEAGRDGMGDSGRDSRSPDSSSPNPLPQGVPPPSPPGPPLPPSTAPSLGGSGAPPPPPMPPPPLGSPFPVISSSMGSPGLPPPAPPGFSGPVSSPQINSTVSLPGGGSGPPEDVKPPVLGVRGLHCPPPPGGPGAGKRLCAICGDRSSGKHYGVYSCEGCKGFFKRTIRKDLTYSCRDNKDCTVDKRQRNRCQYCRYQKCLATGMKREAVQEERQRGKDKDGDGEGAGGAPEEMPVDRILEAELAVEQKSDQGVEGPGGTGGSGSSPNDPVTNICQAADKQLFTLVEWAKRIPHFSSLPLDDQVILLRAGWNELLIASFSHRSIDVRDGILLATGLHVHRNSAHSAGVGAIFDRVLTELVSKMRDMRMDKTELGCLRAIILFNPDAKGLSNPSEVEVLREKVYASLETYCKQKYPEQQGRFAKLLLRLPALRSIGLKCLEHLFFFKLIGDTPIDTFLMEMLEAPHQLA
Consider `Clc1ccc(Cl)c(Cl)c1Cl`, for which the AC50 is 63.4 µM (active).
For `CCCCC(CC)COCCC#N` (stereo not given), the AC50 was 51.1 µM (active).
On to `Cc1ccc(O)c(C(C)(C)C)c1`, for which the AC50 was 9 µM (active).
Regarding `COc1cc(C)cc(O)c1`, the result was inactive.
On the same count and under the same terms, with `O=C(O)CCSCCC(=O)O` the entry was “inactive”; with `CC1=CCC2C(C1)C2(C)C` (stereo not given), “inactive”.
On the same count and under the same terms, with `CCCCCCOC(=O)CC` the entry was “inactive”; with `CCCCOCCOCCSC#N`, “inactive”.
Regarding `CC(CC(C)(C)C)CC(C)(C)CC(C)(C)C` (stereo not given), the outcome was inactive.
Take `COC(C)CCO` (stereo not given): the AC50 was 4.07 µM (active).
On to `COc1ccnc(CS(=O)c2nc3cc(OC(F)F)ccc3[nH]2)c1OC` (stereo not given), for which the result was inactive.
Turning to `O=C1CCCCCCCCCCCCCCO1`, the concentration at half-maximal activity (AC50) is 100 µM (active).
Consider `CC(C)=CCC/C(C)=C/COC=O`, for which the result was inactive.
Still for that read-out and setting: to `CCc1c(C)cc(N)c(CC)c1N` belongs “inactive”.
Consider `NCCNCCN`, for which the outcome was inactive.
For `CC(C)=CCC[C@](C)(O)[C@@H]1CC=C(C)CC1`, the result was inactive.
Turning to `CCCCCCCCCCCCCCCC(=O)OC[C@H](O)[C@H]1OC(=O)C(O)=C1O`, the molecule was classed as inactive.
As to `Nc1ccc(F)c([N+](=O)[O-])c1`, the molecule was called inactive.
As for `CCN(CC)c1ccc(C(=C2C=CC(=[N+](CC)CC)C=C2)c2ccc(S(=O)(=O)O)cc2S(=O)(=O)[O-])cc1`, the AC50 was 100 µM (active).
As for `C=C[Si](OCC)(OCC)OCC`, the molecule was called inactive.
Turning to `CCCC(C)C=O` (stereo not given), the outcome was inactive.
Regarding `O=S(=O)(O)c1ccc(O)c2ncccc12`, the molecule was called inactive.
For `Nc1cc([N+](=O)[O-])ccc1Cl`, the outcome was inactive.
The same measure, in the same setting: with `O=C=NC1CCC(CC2CCC(N=C=O)CC2)CC1` (stereo not given) the entry was “inactive”.
The same measure, in the same setting: to `CC(=O)C(=O)O` belongs “inactive”.
With `Clc1nc(C(Cl)(Cl)Cl)c(Cl)c(Cl)c1Cl`, the AC50 is 21.8 µM (active).
On to `CC(=O)Nc1ccccc1O`, for which the outcome was inactive.
For `OC1OC[C@@H](O)[C@H](O)[C@H]1O` (stereo not given in full), the molecule was classed as inactive.

The values are drawn from PubChem BioAssay (EPA / NIEHS).
